Source: PubChem BioAssay AID1768 (National Center for Advancing Translational Sciences (NCATS), 2009)
The campaign covered roughly 270,000 compounds. About 620 (0.23%) were called active. Roughly 12% stayed inconclusive and do not appear here. Calls follow the shape of the dose curve; as a rule, active = well fitted inhibition curve with a large enough effect in the polarisation, with a control signal flat (not every such curve was filed as active); inconclusive = small, poorly fitted or top-dose-only effect, or effect the other way, or a change in a side signal; inactive = no such curve, though single readings can be large or run the other way; the % refers to the polarisation. For the sample, actives were picked, then their nearest neighbours and some compounds at random.

Biological target: Menin (Homo sapiens) (UniProt O00255)
Sequence (O00255 whole entry, looked up): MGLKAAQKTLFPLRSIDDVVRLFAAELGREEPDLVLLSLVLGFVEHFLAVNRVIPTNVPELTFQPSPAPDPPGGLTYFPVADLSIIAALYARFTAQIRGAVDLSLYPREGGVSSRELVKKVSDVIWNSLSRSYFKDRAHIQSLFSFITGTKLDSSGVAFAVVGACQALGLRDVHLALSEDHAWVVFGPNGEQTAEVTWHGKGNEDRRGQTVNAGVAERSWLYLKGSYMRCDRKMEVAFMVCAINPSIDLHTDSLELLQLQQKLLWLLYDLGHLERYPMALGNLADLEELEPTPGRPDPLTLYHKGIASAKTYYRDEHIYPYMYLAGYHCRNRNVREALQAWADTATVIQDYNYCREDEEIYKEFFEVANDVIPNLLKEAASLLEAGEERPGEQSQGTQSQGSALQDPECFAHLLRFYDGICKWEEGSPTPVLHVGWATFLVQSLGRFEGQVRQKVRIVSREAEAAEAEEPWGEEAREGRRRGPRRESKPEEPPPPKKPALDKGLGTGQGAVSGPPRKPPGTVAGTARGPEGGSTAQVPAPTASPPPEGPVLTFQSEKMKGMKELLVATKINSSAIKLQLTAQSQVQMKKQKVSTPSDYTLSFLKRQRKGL
Test: qHTS Assay for Inhibitors Targeting the Menin-MLL Interaction in MLL Related Leukemias: Competition With Texas Red Labeled MLL-derived Mutant Peptide; as to FP activity change, negative = inhibition: % of control where 0% means no effect
Conditions: fluorescence polarization; series mostly up to 61.6 µM; FP activity change, negative = inhibition: at the top concentration
Source text: qHTS Assay for Inhibitors Targeting the Menin-MLL Interaction in MLL Related Leukemias NIH Chemical Genomics Center [NCGC] NIH Molecular Libraries Probe Centers Network [MLPCN] MLPCN Grant: MH084875-01A1 Assay Submitter (PI): Jolanta Grembecka, Tomasz Cierpicki, University of Virginia Translocations of the MLL (Mixed Lineage Leukemia) gene are frequently found in human leukemias affecting both children and adults. Fusion of MLL to one of more than 60 genes results in generation of oncogenic proteins upregulating Hox genes, which are vital to blood cell development. Patients harboring fusion of the MLL gene suffer from aggressive leukemias and respond poorly to available therapies. All of the oncogenic fusion proteins have a preserved N-terminal fragment of MLL that has been identified to interact with menin. It has been recently discovered that association with menin is critical to the leukemogenic activity of the MLL fusion oncoproteins. Selective targeting of the menin-MLL interaction could provide an attractive therapeutic approach to develop novel drugs for MLL-related leukemias. Small molecules blocking the menin-MLL interaction should reverse the oncogenic potential of MLL fusion proteins. We have developed and optimized a fluorescence polarization-based assay for the identification of Menin-MLL inhibitors. The assay was run employing two different MLL-derived peptides. The present assay uses a 12 amino acid peptide labeled with fluorescein at its N-terminus. This peptide consists of the menin high affinity binding motif from MLL and is potently bound by menin. Another peptide with a mutated sequence, labeled with Texas Red, was used in parallel as a less stringent screen for inhibitors.
The Menin protein, the MLL-wild type (w.t.) derived peptide (N-terminal 12 amino acids), the MLL-derived peptide labeled with Texas Red and the MLL-w.t. peptide labeled with Fluorescein were kindly supplied by laboratory of Dr. Jolanta Grembecka, University of Virginia. All protein and peptide solutions were stored in single use aliquots at -80C. The Eu3+ Cyrptate-conjugated mouse monoclonal antibody anti-6 Histidine (Eu3+-AB) and the Streptavidin-XL665 conjugate (XL665) were purchased from Cisbio International (Bedford, MA). All antibody and XL665 conjugate solution stocks were stored in single use aliquots at -20C. The Buffer components for all assays were purchased from Sigma-Aldrich (St. Louis, MO) and Invitrogen (Carlsbad, CA). FP Assay Reagents: 1. FP reaction buffer: 50 mM Tris-HCl pH 7.5, 50 mM NaCl, 1mM DTT. Before use, 0.05% BSA is added. 2. Menin protein, MLL-w.t. labeled with fluorescein, MLL-mutant peptide labeled with texas red. Stored in singe use aliquots at -80C. 3. MLL-w.t. unlabeled peptide as positive control: 10 uM final in FP buffer. FP Assay Procedure: 1. Prepare Menin at 200 nM, MLL-w.t.-fluorescein at 25 nM, and MLL-mutant-texas red at 50 nM mixture in FP buffer. 2. Prepare Menin at 200 nM, MLL-w.t.-fluorescein at 25 nM, MLL-mutant-texas red at 50 nM, and 10 uM MLL-w.t. unlabeled mixture in FP buffer. 3. Prepare MLL-w.t.-fluorescein at 25 nM and MLL-mutant-texas red at 50 nM mixture in FP buffer. 3. Dispense 4 ul per well of reagent in step 1 in columns 2, 4 - 48 in a black 1536 well plate, dispense 4 ul per well of reagents from steps 2 and 3 in columns 1 and 3 respectively. Incubate plate at ambient for 15 minutes. 4. Transfer 23 nl per well of compound to plate and incubate at ambient for 1 hr. 5. Read fluorescence polarization for each label using the PerkinElmer Envision. Envision protocol for fluorescein: FITC FP Dual Enh Mirror, Excitation filter 480, Emission filter (1) P-pol 535, Emission filter (2) S-pol 535 Envision protocol for texas red: FP Dual Enh Mirror, Excitation filter 555, Emission filter (1) P-pol 632, Emission filter (2) S-pol 632
Potency is read from the fitted curve at half-maximal effect.

Q: How did the “FP activity change, negative = inhibition” value turn out when CCOc1cccc(C(=O)Nc2nnc(-c3cccs3)s2)c1 was run?
A: The value was -22.3% (inactive).

Q: O=C(NCCc1ccccc1Cl)C1CCC(=O)N(CCCc2ccccc2)C1 (stereo not given) was tested. Which “FP activity change, negative = inhibition” value did it give?
A: The value was -5.76% (inactive).

Q: How did the “FP activity change, negative = inhibition” value turn out when CCOc1ccc(NC(=O)c2nc(SCC)ncc2Cl)cc1 was run?
A: Its value is -7.71% (inactive).

Q: For CCOCCCn1c(SCC(=O)Nc2cc(OC)ccc2OC)nc2ccccc2c1=O, which “FP activity change, negative = inhibition” value is on record?
A: Its value is 15.9% (inactive).

Q: Which “FP activity change, negative = inhibition” value does the source give for COCCNc1ncnc2ccc(-c3ccccc3CN(C)C)cc12 here?
A: The value was -18.4% (inactive).

Q: O=C(COC(=O)c1cccs1)Nc1ccccc1Cl was tested. Which “FP activity change, negative = inhibition” value did it give?
A: The value was 0.3% (inactive).

Q: Cc1nn(-c2ccc([N+](=O)[O-])cc2)c(N)c1-c1ccccc1 was tested. Which “FP activity change, negative = inhibition” value did it give?
A: The value was 17.3% (inactive).

Q: How did the “FP activity change, negative = inhibition” value turn out when COc1ccc(N2CCN(C(=O)[C@@H](NC(=O)c3cc(OC)cc(OC)c3)C(C)C)CC2)cc1 was run?
A: The value was -22.7% (inactive).

Q: With CCCN1CC=C2C(C#N)=C(N)C(C#N)(C#N)C(c3cc(OC)ccc3OC)C2C1 (stereo not given) as the molecule, how does the “FP activity change, negative = inhibition” value read?
A: The value was -20.9% (inactive).

Q: With CCOc1ccccc1NC(=S)NC(=O)CCc1ccccc1 as the molecule, how does the “FP activity change, negative = inhibition” value read?
A: The value was 5.54% (inactive).

Q: CCn1c(Cc2ccc(OC)cc2)nnc1SCC(=O)Nc1ccc(N2CCOCC2)cc1 was tested. Which “FP activity change, negative = inhibition” value did it give?
A: Its value is 3.37% (inactive).

Q: Which Potency does the source give for CC1(C)CCSC(/C=C/c2ccccc2)=N1 here?
A: Its Potency is 31.6 µM (active).

Q: How did the “FP activity change, negative = inhibition” value turn out when CCOC(=O)c1c(N)sc(C(C)=O)c1C was run?
A: Its value is 12.7% (inactive).

Q: With NC(=O)c1ccc(Nc2ccc3c(c2)CCC3)c([N+](=O)[O-])c1 as the molecule, how does the “FP activity change, negative = inhibition” value read?
A: The value was -23.3% (inactive).

Q: Which “FP activity change, negative = inhibition” value does the source give for CC(=O)N(Cc1cc(=O)[nH]c2ccccc12)c1ccc(C)cc1C here?
A: The value was 1.95% (inactive).

Q: With COc1cc(OC)c2c(c1C(CCN1CCCCC1)c1ccc(N(C)C)cc1)OC(=O)CC2c1ccc(N(C)C)cc1 (stereo not given) as the molecule, how does the “FP activity change, negative = inhibition” value read?
A: Its value is 2.4% (inactive).

Q: Which “FP activity change, negative = inhibition” value does the source give for Cc1cc(C)nc(N/N=C/c2c(CO)cnc(C)c2O)n1 here?
A: The value was -1.68% (inactive).

Q: How did the “FP activity change, negative = inhibition” value turn out when CC(C)(O)C#Cc1ccc(CN2CCC(CO)(CCc3ccccc3)CC2)cc1 was run?
A: The value was 8.13% (inactive).

Q: Cc1ccc2nc(-c3ccncc3)cc(C(=O)Nc3ccncc3)c2c1 was tested. Which “FP activity change, negative = inhibition” value did it give?
A: The value was -0.0318% (inactive).

Q: COc1ccc(CCNC(=O)CSCc2ccc(Br)cc2)cc1OC was tested. Which “FP activity change, negative = inhibition” value did it give?
A: Its value is -14.4% (inactive).

Q: For CCOc1ccccc1NC(=S)N1CCN(c2cccc(C)c2C)CC1, which “FP activity change, negative = inhibition” value is on record?
A: Its value is -1.61% (inactive).

Q: For Cc1ccc(N(Cc2ccccc2O)C(=O)c2ccccc2F)cc1, which “FP activity change, negative = inhibition” value is on record?
A: The value was 0.0013% (inactive).

Q: How did the “FP activity change, negative = inhibition” value turn out when O=C(NCCc1cccc(F)c1)C1CCCN(c2nc3ccccc3s2)C1 (stereo not given) was run?
A: Its value is -11.9% (inactive).

Q: For Cc1nc(-c2ccc(NC(=O)c3cccs3)cc2)cs1, which Potency is on record?
A: Its Potency is 25.1 µM (active).

Q: Cc1ccc(S(=O)(=O)N(Cc2ccccc2)c2ccccn2)cc1[N+](=O)[O-] was tested. Which “FP activity change, negative = inhibition” value did it give?
A: The value was -17.7% (inactive).

Q: Which “FP activity change, negative = inhibition” value does the source give for CCc1cccc(C)c1N1C(=O)CN(Cc2ccccc2)C1=S here?
A: Its value is 32.1% (inactive).

Q: Which “FP activity change, negative = inhibition” value does the source give for COc1ccc(-c2nc3ccccc3c(=O)n2CCc2ccc(O)cc2)cc1 here?
A: Its value is 4.36% (inactive).

Q: For COc1cccc(N2C(=O)CN(Cc3ccccc3)C2=S)c1, which “FP activity change, negative = inhibition” value is on record?
A: The value was 32.3% (inactive).

Q: How did the “FP activity change, negative = inhibition” value turn out when CC(Cc1cccs1)N(Cc1ccc(Cl)cc1)C(=O)c1ccncc1 (stereo not given) was run?
A: Its value is -15.9% (inactive).

Q: Which “FP activity change, negative = inhibition” value does the source give for CCC(=O)c1cn(CCOc2ccccc2OC)c2ccccc12 here?
A: The value was 33.7% (inactive).

Q: COc1ccccc1N1CCN(S(=O)(=O)CCNC(=O)c2ccc(OC(C)C)cc2)CC1 was tested. Which “FP activity change, negative = inhibition” value did it give?
A: The value was -12.6% (inactive).

Q: How did the “FP activity change, negative = inhibition” value turn out when COc1ccc(NC(=O)c2cccc3c2C(=O)N(CC2CCCO2)C3)cc1OC (stereo not given) was run?
A: The value was 20.2% (inactive).

Q: For COc1cc(C(=O)NCc2cc3cc(Cl)ccc3n2C)cc(OC)c1OC, which “FP activity change, negative = inhibition” value is on record?
A: The value was 2.93% (inactive).

Q: For Cc1ccc(N2CCN(C(=O)c3cccs3)CC2)c(C)c1, which “FP activity change, negative = inhibition” value is on record?
A: Its value is -9.4% (inactive).

Q: For O=C(c1cc(C(=O)N2CCN(c3ccc(F)cc3)CC2)cc([N+](=O)[O-])c1)N1CCN(c2ccc(F)cc2)CC1, which “FP activity change, negative = inhibition” value is on record?
A: Its value is 2.04% (inactive).

Q: For COc1ccc(OC)c(CNC(=O)Cn2nc(C)c3c(C)n(-c4ccc(C)cc4)nc3c2=O)c1, which “FP activity change, negative = inhibition” value is on record?
A: The value was -14.1% (inactive).

Q: For O=C(Nc1nc(-c2ccc(-c3ccccc3)cc2)cs1)c1cnccn1, which “FP activity change, negative = inhibition” value is on record?
A: The value was -16.9% (inactive).

Q: With CCc1ccc(CN(C)C(=O)C2CCC(=O)N(Cc3cccc(OC)c3)C2)nc1 (stereo not given) as the molecule, how does the “FP activity change, negative = inhibition” value read?
A: The value was -5.46% (inactive).

Q: C=C1C(=CC=C2CCC[C@@]3(C)[C@@H]2CC[C@H]3[C@H](C)CCCC(C)C)C[C@@H](O)C[C@@H]1O was tested. Which “FP activity change, negative = inhibition” value did it give?
A: The value was -6.01% (inactive).

Q: How did the “FP activity change, negative = inhibition” value turn out when COCCNc1ccc(-c2n[nH]c(=O)c3ccccc23)cc1[N+](=O)[O-] was run?
A: Its value is 12.6% (inactive).

Q: COc1ccc(CNC(=O)/C(C#N)=C/c2cccc(OC)c2OC)cc1 was tested. Which “FP activity change, negative = inhibition” value did it give?
A: The value was -18.7% (inactive).

Q: How did the “FP activity change, negative = inhibition” value turn out when CCC(C(=O)OC)n1cnc2scc(-c3ccc(C)cc3)c2c1=O (stereo not given) was run?
A: Its value is -3.92% (inactive).

Q: Which “FP activity change, negative = inhibition” value does the source give for COc1cccc(N(CC(=O)NCc2ccccc2)C(=O)CCC(=O)Nc2nccs2)c1 here?
A: Its value is -4.88% (inactive).

Q: Which “FP activity change, negative = inhibition” value does the source give for CCCCNC(=O)c1cn(CC)c2cc(N3CCN(C(=O)c4ccco4)CC3)c(F)cc2c1=O here?
A: Its value is -13.8% (inactive).

Q: Which “FP activity change, negative = inhibition” value does the source give for O=C(c1ccccc1)N1CCC(CC2CC(c3ccc(Cl)cc3)=NO2)(C(=O)NCC2CCCCC2)CC1 (stereo not given) here?
A: The value was 1.11% (inactive).

Q: Which “FP activity change, negative = inhibition” value does the source give for COc1ccc(-c2nc3c(s2)CCc2onc(-c4ccc(OC)cc4)c2-3)cc1 here?
A: Its value is 5.56% (inactive).

Q: With COc1ccc(-c2ccc(OC)c(C3C4C=CCC(C)C4C(=O)N3Cc3ccccc3)c2)cc1C (stereo not given) as the molecule, how does the “FP activity change, negative = inhibition” value read?
A: The value was -28.8% (inactive).

Q: How did the Potency turn out when O=C(COC(=O)c1c2c(nc3ccccc13)/C(=C\c1cccs1)CCC2)Nc1ccccc1Cl was run?
A: Its Potency is 14.1 µM (active).

Q: CC1Sc2ccc(S(=O)(=O)CCC(=O)NCc3ccccc3Cl)cc2NC1=O (stereo not given) was tested. Which “FP activity change, negative = inhibition” value did it give?
A: Its value is 14.1% (inactive).

Q: CC(C)(COC(=O)Nc1ccccc1)COC(=O)Nc1ccccc1 was tested. Which “FP activity change, negative = inhibition” value did it give?
A: The value was 22.6% (inactive).
